Screening results: PubChem BioAssay, National Center for Advancing Translational Sciences (NCATS)
FMDV inh: High Throughput Screening for Foot and Mouth Disease Virus Antivirals. FMDV antiviral cell-based qHTS. Potency, µM (top dose mostly 57.9 µM), for the others: at the top dose activity change, negative = inhibition, most hits filed as inhibitors. hit rate 1.2% among 410,000. AID 1159524, 2015; calls by dose curve; tested in HEK293T cells; further: read-out not given here; potency means the concentration at half of the fitted maximal effect; on the % scale 0 is the no-effect control and ±100 the full control effect; nearly all actives have a fitted effect of over 45% in size
Cycloheximide cs: Cycloheximide Counterscreen for Small Molecule Inhibitors of Shiga Toxin | cell reporter, cycloheximide protein synthesis inhibition counterscreen | max response, % | hit rate 12% among 300,000; in the data active means max response mostly above about 13%, no sharp cut-off; inactive means mostly below about 14%; further: read at 38.3 µM for the half of the compounds with a filed dose; 0% is about no effect
Sm TGR block: qHTS Assay for the Inhibitors of Schistosoma Mansoni Peroxiredoxins | Schistosoma mansoni thioredoxin glutathione reductase (TGR), Q962Y6 | purified TGR, DTNB reduction, TNB absorbance 405 nm | AID 485364, 2010 | Potency, µM (doses to about 114 µM), inactives show top-dose activity change, negative = inhibition, actives largely listed as inhibitors | hit rate 3% among 360,000; active means well fitted inhibition curve with a large enough effect; inconclusive means small, poorly fitted or top-dose-only effect; inactive means no such curve, though single readings can be large or run the other way; further: potency means the concentration at half of the fitted maximal effect; on the % scale 0 is the no-effect control and ±100 the full control effect; nearly all actives have a fitted effect of over 60% in size
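First, TGR (20 nM dispensed) and NADPH were mixed with compound. Second, a 15 min room-temperature incubation followed. Third, further NADPH and then DTNB were added to start the reaction. Finally, TNB absorbance was monitored kinetically.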
Shiga toxin inh: A qHTS for Small Molecule Inhibitors of Shiga Toxin; Vero cells, Shiga toxin protein synthesis inhibition reporter; inhibition, % at 38.7 µM; hit rate 9.2% among 290,000; AID 2315, 2010; in the data active means inhibition mostly above about 28%, no sharp cut-off; inactive means mostly below about 43%; further: 0% is about no effect
The depositor's hits bear a star; ? = inconclusive; · = no result shown; + = active, no number. Rows were chosen to be rich in hits. Some 12% of all compounds tested hit in one or more screens of this group.

SMILES	FMDV inh	Cycloheximide cs	Sm TGR block	Shiga toxin inh
Cc1ccc(-n2nnnc2SCC(=O)NCCc2ccccc2)cc1C	2%	·	-1%	·
CC1Oc2ccccc2C=C1/C=N/NC(=O)c1ccccc1 (stereo not given)	25%	18	-6%	25
Cc1ccc(C(=O)C(NC(=O)c2ccco2)N2CCOCC2)cc1 (stereo not given)	42%	39*	-33%	53*
CC(C)(C)N1CSC(=S)N(Cc2ccccc2)C1	?	13	?	16
CC(C)Oc1ccc(CSc2ncn[nH]2)cc1	18%	32*	19%	51*
c1ccc(COc2ccc(OCCN3CCCCC3)cc2)cc1	34%	87*	7%	47*
COc1ccc(/C=N/NC(=O)c2ccccc2O)cc1COc1ccccn1	-3%	23*	2%	41*
CCOC(=O)Cc1c(C)nc2c(-c3ccc(Cl)cc3)cnn2c1C	15%	18	·	49*
COc1ccc(N2CCN(C(=O)CS(=O)(=O)c3cccc4nsnc34)CC2)cc1	-27%	·	50µM*	·
CCOc1ccc(NC(=O)c2c(NCc3cccs3)sc3c2CCCCC3)cc1	46%	·	7.9µM*	·
O=C(CC1C(=O)NCCN1Cc1ccc(Cl)c(F)c1)NCC1CCOCC1 (stereo not given)	-12%	-1	40µM*	10
O=C(O)CN1C(=O)/C(=C\c2cc(Br)ccc2OCc2ccccc2F)SC1=S	-15%	6	-20%	1
Cc1ccc(Cn2c(=S)[nH]c3ccc(N4CCOCC4)cc3c2=O)o1	?	16*	?	27
O=C(CSc1ccccc1C(=O)O)Nc1ccc2c(c1)OCO2	-4%	·	-3%	·
CCOC(=O)C1(Cc2ccccc2C)CCCN(C(=O)CCc2cccnc2)C1 (stereo not given)	44%	32*	-2%	33*
CCc1ccc(NC(=O)CCc2c(C)nn(-c3ccc(N4CCCC4)nn3)c2C)cc1	15%	·	-3%	·
CCOc1ccc(Nc2nc3ccccc3n2C)cc1	37%	·	·	·
O=C(NC(=S)Nc1ccccc1N1CCOCC1)c1cccs1	?	-5	-22%	12
Cc1cccc(OC(=O)CSc2nnc(CNC(=O)c3ccccc3)o2)c1C	17%	·	-6%	·
Cc1oc2ncn(CC(C)C)c(=O)c2c1C(=O)NCCCN1CCCCC1	1%	·	-2%	·
COc1ccc(O)c(C(=O)c2cnn(S(=O)(=O)c3ccc(C)cc3)c2)c1	9%	·	35µM*	·
Cc1ccc(C(C)(C)NC(=O)C2CCC(=O)N(CCCN3CCOCC3)C2)cc1 (stereo not given)	-8%	-3	-13%	-4
COc1cccc(-c2noc(-c3ccc(Br)o3)n2)c1	30%	32*	·	109*
Cc1ccc2nc(-c3ccc(NC(=O)CSc4nc(N)cc(=O)[nH]4)cc3)sc2c1	15%	30*	13%	94*
Cc1ccc(CNC(=O)c2ccc(CNS(=O)(=O)c3ccc4c(c3)C(C)(C)C(=O)N4C)cc2)o1	-6%	1	50µM*	-3
SMILES	FMDV inh	Cycloheximide cs	Sm TGR block	Shiga toxin inh
O=C(COC(=O)c1cccnc1Cl)c1cccc(Cl)c1	39%	34*	-8%	39*
CCOc1ccc(N2C(=O)c3cccnc3C2Nc2ccc(F)cc2)cc1 (stereo not given)	103%	6	-13%	11
CCN(CC)c1ccc2cc(NC(=O)CCC(=O)O)c(=O)oc2c1	·	-6	4%	-19
O=C(NNc1nc2c(F)cccc2s1)c1cc(=O)c2ccccc2o1	30%	13	10%	13
O=C(Nc1cccnc1Cl)c1cc(-c2ccc(Cl)cc2)on1	7%	-2	24%	-3
Cc1nc(-c2ccc(S(=O)(=O)N3CCOCC3)cc2)cs1	-6%	-1	-2%	-2
Cc1ccccc1OCCNC(=O)/C=C/c1ccccc1	30%	19	-14%	24*
CO/N=C(\C(=O)N[C@@H]1C(=O)N2C(C(=O)O)=C(COC(C)=O)CS[C@H]12)c1csc(N)n1	·	4	·	12
COc1ccc(S(=O)(=O)Oc2ccc3cccc(N)c3c2)cc1	1%	·	·	·
COc1ccc(C(=O)Nc2cccc(-c3nnc(-c4ccco4)o3)c2)cc1	35µM*	31*	-8%	57
CCN(CC)C(=O)CSc1ncccc1-c1nc2ccccc2[nH]1	-3%	17*	0%	27
COc1ccccc1C(=O)Nc1cc2c(cc1N1CCCCC1)n(C)c(=O)n2C	?	·	5%	·
COc1ccc(-c2ccc(NS(=O)(=O)c3ccc(NC(C)=O)cc3)cc2)nn1	16%	·	-2%	·
C#CCNC(=O)C1=C[C@@H](c2ccc(Br)cc2)[C@H](CCCO)[C@@H](OCC)O1	-16%	1	-7%	-12
CC(=O)c1cc(-c2ccc(F)cc2)n(CC(=O)NC2CCCCCC2)c1C	2%	·	10%	·
Cc1ccc2nc(N3CCN(Cc4ccc(F)cc4)C3=O)c(C)cc2c1	-16%	20*	8%	41
Nc1ccc(C(=O)OCCCc2nc3cc4ccccc4cc3[nH]2)cc1	23%	16	5%	26
CC(=O)C1=C(c2ccc(F)cc2)N(C(C)=O)n2c(nnc2C2CCCCC2)S1	?	·	5%	·
COc1cccc(C(c2c(O)nc(SC)n(C)c2=O)c2c(O)nc(SC)n(C)c2=O)c1	-5%	-3	7.1µM*	-5
Cc1cc(C(=O)N/N=C2\CC(=O)c3ccccc32)c(C)n1-c1ccc(F)cc1	34%	23*	35µM*	41*
COc1cc(NC2c3ccccc3C(=O)N2c2ccc(C)cn2)cc(OC)c1OC (stereo not given)	0%	48*	-9%	118*
COc1ccc(-c2ccc(CCC(=O)O)n2-c2ccccc2C(F)(F)F)cc1	0%	·	?	·
CCCS(=O)(=O)c1nc(S(=O)(=O)c2ccc(C)cc2)c(NC(C)c2ccccc2)s1 (stereo not given)	14%	·	5µM*	·
CCCc1ccc(C2Sc3ccccc3NC3=C2C(=O)c2ccccc23)cc1 (stereo not given)	-9%	·	0%	·
CCCOc1ccc(C(=O)N2CCCc3ccccc32)cc1	-3%	15*	8%	19
SMILES	FMDV inh	Cycloheximide cs	Sm TGR block	Shiga toxin inh
CCCN1CCN(C(=O)c2cc3c(s2)-c2ccccc2OC3)CC1	51%	26*	-10%	32*
Cc1ccc(S(=O)(=O)CNC(=S)c2cccc(C)c2)cc1	3%	-3	3.5µM*	-9
c1ccc2c(c1)NCCS2	49%	47*	0%	80*
O=[N+]([O-])c1cccnc1N1CCC(c2cc(-c3ccc(Cl)cc3Cl)n[nH]2)CC1	0%	-2	-8%	-9
O=C(N/N=C/c1c[nH]c2ccccc12)c1ccn[nH]1	64%	28*	2%	46
O=C(/C=C/c1ccccc1)Nc1cccnc1Cl	34%	42*	1%	105*
OC(c1ccc(Cl)cc1)C(O)c1nc2ccccc2[nH]1 (stereo not given)	20%	2	-1%	-10
COc1ccc(-c2noc(C3CC(=O)N(c4ccc(C)c(F)c4)C3)n2)c(OC)c1 (stereo not given)	0%	·	-2%	·
CCc1ccc2c(c1)-c1ccccc1S(=O)(=O)N2CC(=O)N1CCC(C)CC1	1%	·	-1%	·
